Assay results: PubChem BioAssay (EPA / NIEHS)
A structure can be active in one record and inactive in another. Calls of active or inactive are those of the source. Rule for the calls: active = hit-call score of the fitted dose curve at least 0.9, where 1 is the maximum; inactive = score below 0.9.

Columns and labels:
Settings in all cases: mRNA level, 48 h; actives raise or lower the signal
MYC, MYC (gene 4609) = test: LTEA_HepaRG_MYC: Life Technologies and Expression Analysis (LTEA) Assay for MYC using HepaRG (AID 2283518)
Outline: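 HepaRG, ~100,000 cells/well, collagen I; 48 h plating; serum-free induction medium; 48 h dosing, duplicate, 100 uM top, half-log, 0.5% DMSO; total RNA → qRT-PCR MYC; gain/loss fit vs DMSO.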

[1] = read-out: matrix metalloproteinase-3 (MMP3), MMP3 (gene 4314); test: LTEA_HepaRG_MMP3: Life Technologies and Expression Analysis (LTEA) Assay for matrix metalloproteinase-3 (MMP3) using HepaRG (AID 2283519)
Outline: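 qRT-PCR read-out of MMP3 mRNA (normalised to three housekeeping genes) in HepaRG liver cells after 48 h chemical exposure; 8-point half-log series, top 100 uM, 0.5% DMSO vehicle. Bidirectional curve fitting against DMSO baseline.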

[2] = read-out: Paternally Expressed 10 (PEG10), PEG10 (gene 23089); test: LTEA_HepaRG_PEG10: Life Technologies and Expression Analysis (LTEA) Assay for Paternally Expressed 10 (PEG10) using HepaRG (AID 2283520)
Outline: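 PEG10 transcript measured by Fluidigm qRT-PCR, normalized to three housekeeping genes, in HepaRG cells treated 48 h (highest 100 uM, half-log steps, 0.5% DMSO vehicle). Cells plated 48 h before switching to serum-free induction medium.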

[3] = read-out: Nuclear factor NF-kappa-B p105 subunit (Homo sapiens) (UniProt P19838); test: LTEA_HepaRG_NFKB1: Life Technologies and Expression Analysis (LTEA) Assay for Nuclear Factor Kappa B Subunit 1 (NFKB1) using HepaRG (AID 2283521);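 note: differentiated human HepaRG liver cells in serum-free induction medium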
Outline: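 NFKB1 transcript was measured by TaqMan qRT-PCR on Fluidigm arrays, normalised to three housekeeping genes and fitted in both directions against 0.5% DMSO. HepaRG cells were dosed in duplicate for 48 h in serum-free induction medium, eight half-log steps from 100 uM.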

[4] = read-out: Protein phosphatase 2A (PPP2R4), PTPA (gene 5524); test: LTEA_HepaRG_PPP2R4: Life Technologies and Expression Analysis (LTEA) Assay for Protein phosphatase 2A (PPP2R4) using HepaRG (AID 2283522)
Outline: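 Expression was quantified by Fluidigm qRT-PCR normalised to three housekeeping genes after 48 h treatment. Human HepaRG cells received an 8-point series from 100 µM downward by half-logs, in duplicate with 0.5% DMSO vehicle and 1 mM phenobarbital as induction control.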

[5] = read-out: Phosphatase and tensin (PTEN), PTEN (gene 5728); test: LTEA_HepaRG_PTEN: Life Technologies and Expression Analysis (LTEA) Assay for Phosphatase and tensin (PTEN) using HepaRG (AID 2283523)
Outline: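 HepaRG, 48 h exposure, 8-pt half-log series from 100 uM top, 0.5% DMSO vehicle, duplicates. Readout: Fluidigm qRT-PCR of PTEN transcript; housekeeping normalization (ACTB, GAPDH, POLR2A). Gain or loss fitted relative to DMSO baseline.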

[6] = read-out: Pyruvate Dehydrogenase Kinase 4 (PDK4), PDK4 (gene 5166); test: LTEA_HepaRG_PDK4: Life Technologies and Expression Analysis (LTEA) Assay for Pyruvate Dehydrogenase Kinase 4 (PDK4) using HepaRG (AID 2283525)
Outline: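 HepaRG (human liver line), 48 h chemical exposure, 8-pt half-log CRC top 100 uM, 0.5% DMSO vehicle, duplicates. Readout: TaqMan qRT-PCR of PDK4 mRNA, housekeeping-normalized; gain/loss fit relative to DMSO baseline.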

[7] = read-out: NAD(P)H dehydrogenase [quinone] 1 (NQO1), NQO1 (gene 1728); test: LTEA_HepaRG_NQO1: Life Technologies and Expression Analysis (LTEA) Assay for NAD(P)H dehydrogenase [quinone] 1 (NQO1) using HepaRG (AID 2283526)
Outline: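 NQO1 transcript induction or loss measured by TaqMan qRT-PCR, referenced to three housekeeping genes and fitted bidirectionally against 0.5% DMSO. HepaRG cultures exposed 48 h, duplicate, eight-point half-log series, top 100 uM.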

[8] = read-out: Nuclear factor erythroid 2-related factor 2 (Homo sapiens) (UniProt Q16236); test: LTEA_HepaRG_NFE2L2: Life Technologies and Expression Analysis (LTEA) Assay for Nuclear factor erythroid 2-related factor 2 (NFE2L2) Transcription Factor using HepaRG (AID 2283527)
Outline: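 HepaRG, 48 h dosing, 8-pt half-log series from 100 uM in 0.5% DMSO, duplicates. Read-out: NFE2L2 mRNA by qRT-PCR (ACTB/GAPDH/POLR2A normalization). Bidirectional curve fit vs DMSO baseline.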

[9] = read-out: Signal transducer and activator of transcription 3 (Homo sapiens) (UniProt P40763); test: LTEA_HepaRG_STAT3: Life Technologies and Expression Analysis (LTEA) Assay for Signal transducer and activator of transcription (STAT3) using HepaRG (AID 2283529)
Outline: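 HepaRG, 48 h exposure, 8-pt half-log series (top 100 uM), 0.5% DMSO vehicle, duplicates. Readout: STAT3 transcript by Fluidigm qRT-PCR, housekeeping-normalized; bidirectional fit vs DMSO baseline.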

[10] = read-out: solute carrier (SLCO1B1), SLCO1B1 (gene 10599); test: LTEA_HepaRG_SLCO1B1: Life Technologies and Expression Analysis (LTEA) Assay for solute carrier (SLCO1B1) using HepaRG (AID 2283530)
Outline: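 HepaRG, serum-free induction medium, 48 h dosing, 8-pt half-log from 100 uM, 0.5% DMSO vehicle, duplicates. Readout: SLCO1B1 mRNA, qRT-PCR, ACTB/GAPDH/POLR2A normalization; up or down fit vs DMSO.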

[11] = read-out: sulfotransferase 2A1 (SULT2A1), SULT2A1 (gene 6822); test: LTEA_HepaRG_SULT2A1: Life Technologies and Expression Analysis (LTEA) Assay for sulfotransferase 2A1 (SULT2A1) using HepaRG (AID 2283531)
Outline: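 Transcript levels of SULT2A1, quantified by qRT-PCR and normalized to three housekeeping genes, serve as the readout. Human HepaRG cultures receive test chemicals for 48 h at up to 100 uM in half-log steps, with 0.5% DMSO vehicle.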

[12] = read-out: Transforming Growth Factor (TGFA), TGFA (gene 7039); test: LTEA_HepaRG_TGFA: Life Technologies and Expression Analysis (LTEA) Assay for Transforming Growth Factor (TGFA) using HepaRG (AID 2283532)
Outline: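 qRT-PCR read-out of TGFA transcript, normalized to three housekeeping genes, fitted bidirectionally against 0.5% DMSO baseline. Human HepaRG cultures received chemicals for 48 h at eight half-log concentrations, top 100 uM.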

[13] = read-out: Transforming Growth Factor (TGFB1), TGFB1 (gene 7040); test: LTEA_HepaRG_TGFB1: Life Technologies and Expression Analysis (LTEA) Assay for Transforming Growth Factor (TGFB1) Transporter using HepaRG (AID 2283533)
Outline: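 HepaRG, 48 h post-plating, switched to serum-free induction medium; chemicals 100 uM top, half-log, 8 pts, 0.5% DMSO, dup; 48 h exposure; RNA → Fluidigm TaqMan qRT-PCR; norm ACTB/GAPDH/POLR2A; bidirectional fit vs DMSO.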

TIMP1, TIMP1 (gene 7076) = test: LTEA_HepaRG_TIMP1: Life Technologies and Expression Analysis (LTEA) Assay for TIMP1 using HepaRG (AID 2283534)
Outline: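 Readout is TIMP1 mRNA level measured by qRT-PCR and normalized to three housekeeping genes. Human HepaRG cells were treated for 48 h in duplicate at eight concentrations up to 100 uM (0.5% DMSO); gain or loss fitted against DMSO.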

[14] = read-out: Tumor necrosis factor receptor 1 (TNFRSF1A), TNFRSF1A (gene 7132); test: LTEA_HepaRG_TNFRSF1A: Life Technologies and Expression Analysis (LTEA) Assay for Tumor necrosis factor receptor 1 (TNFRSF1A) using HepaRG (AID 2283535)
Outline: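 Read-out is TNFRSF1A transcript level by TaqMan qRT-PCR, normalized to three housekeeping genes, scored as gain or loss of signal versus 0.5% DMSO. Human HepaRG cells received test chemicals for 48 h at up to 100 uM (half-log series).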

[15] = read-out: Thyroid Hormone Responsive (THRSP), THRSP (gene 7069); test: LTEA_HepaRG_THRSP: Life Technologies and Expression Analysis (LTEA) Assay for Thyroid Hormone Responsive (THRSP) using HepaRG (AID 2283536)
Outline: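 qRT-PCR read-out (Fluidigm TaqMan), housekeeping-normalized (ACTB/GAPDH/POLR2A). HepaRG, 48 h chemical exposure, 8-pt half-log series from 100 uM in 0.5% DMSO, duplicates. Bidirectional curve fit vs 0.5% DMSO baseline.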

[16] = read-out: Cellular tumor antigen p53 (Homo sapiens) (UniProt P04637); test: LTEA_HepaRG_TP53: Life Technologies and Expression Analysis (LTEA) Assay for Tumor Protein P53 (TP53) using HepaRG (AID 2283537)
Outline: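 TP53 transcript measured by qRT-PCR, normalized to three housekeeping genes, after 48 h treatment of human HepaRG cultures with chemicals from 100 uM downward in half-log steps (0.5% DMSO vehicle, serum-free induction medium). Up- or down-regulation fitted against DMSO.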

[17] = read-out: succinate dehydrogenase complex iron sulfur subunit B (SDHB), SDHB (gene 6390); test: LTEA_HepaRG_SDHB: Life Technologies and Expression Analysis (LTEA) Assay for succinate dehydrogenase complex iron sulfur subunit B (SDHB) using HepaRG (AID 2283528)
Outline: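 SDHB transcript level read by TaqMan qRT-PCR, housekeeping-normalised (ACTB, GAPDH, POLR2A), after 48 h chemical treatment of plated HepaRG cells; eight concentrations top 100 uM, half-log steps, 0.5% DMSO, duplicates; fitted both directions against DMSO.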

Sequence of Signal transducer and activator of transcription 3 (Homo sapiens) (P40763 whole entry, looked up): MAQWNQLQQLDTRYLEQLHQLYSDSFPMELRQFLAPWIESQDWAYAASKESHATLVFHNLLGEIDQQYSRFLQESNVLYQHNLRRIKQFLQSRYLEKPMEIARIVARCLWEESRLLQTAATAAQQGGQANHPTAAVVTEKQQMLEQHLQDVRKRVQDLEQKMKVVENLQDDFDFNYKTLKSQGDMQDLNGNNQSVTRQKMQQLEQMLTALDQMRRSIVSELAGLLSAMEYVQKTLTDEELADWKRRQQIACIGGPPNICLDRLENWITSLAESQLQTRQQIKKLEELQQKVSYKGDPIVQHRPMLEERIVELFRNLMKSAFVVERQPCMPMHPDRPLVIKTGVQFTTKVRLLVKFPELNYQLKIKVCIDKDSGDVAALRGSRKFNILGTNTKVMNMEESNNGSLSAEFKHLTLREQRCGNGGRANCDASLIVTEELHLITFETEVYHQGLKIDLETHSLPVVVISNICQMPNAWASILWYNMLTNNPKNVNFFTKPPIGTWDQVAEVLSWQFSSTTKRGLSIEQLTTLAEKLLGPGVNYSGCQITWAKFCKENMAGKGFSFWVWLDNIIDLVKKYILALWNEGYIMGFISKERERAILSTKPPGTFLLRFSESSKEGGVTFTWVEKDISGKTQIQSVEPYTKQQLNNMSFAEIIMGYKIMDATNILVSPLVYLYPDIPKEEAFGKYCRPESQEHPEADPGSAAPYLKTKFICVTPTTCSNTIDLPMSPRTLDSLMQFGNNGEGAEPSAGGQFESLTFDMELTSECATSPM
Sequence of Nuclear factor NF-kappa-B p105 subunit (Homo sapiens) (P19838 whole entry, looked up): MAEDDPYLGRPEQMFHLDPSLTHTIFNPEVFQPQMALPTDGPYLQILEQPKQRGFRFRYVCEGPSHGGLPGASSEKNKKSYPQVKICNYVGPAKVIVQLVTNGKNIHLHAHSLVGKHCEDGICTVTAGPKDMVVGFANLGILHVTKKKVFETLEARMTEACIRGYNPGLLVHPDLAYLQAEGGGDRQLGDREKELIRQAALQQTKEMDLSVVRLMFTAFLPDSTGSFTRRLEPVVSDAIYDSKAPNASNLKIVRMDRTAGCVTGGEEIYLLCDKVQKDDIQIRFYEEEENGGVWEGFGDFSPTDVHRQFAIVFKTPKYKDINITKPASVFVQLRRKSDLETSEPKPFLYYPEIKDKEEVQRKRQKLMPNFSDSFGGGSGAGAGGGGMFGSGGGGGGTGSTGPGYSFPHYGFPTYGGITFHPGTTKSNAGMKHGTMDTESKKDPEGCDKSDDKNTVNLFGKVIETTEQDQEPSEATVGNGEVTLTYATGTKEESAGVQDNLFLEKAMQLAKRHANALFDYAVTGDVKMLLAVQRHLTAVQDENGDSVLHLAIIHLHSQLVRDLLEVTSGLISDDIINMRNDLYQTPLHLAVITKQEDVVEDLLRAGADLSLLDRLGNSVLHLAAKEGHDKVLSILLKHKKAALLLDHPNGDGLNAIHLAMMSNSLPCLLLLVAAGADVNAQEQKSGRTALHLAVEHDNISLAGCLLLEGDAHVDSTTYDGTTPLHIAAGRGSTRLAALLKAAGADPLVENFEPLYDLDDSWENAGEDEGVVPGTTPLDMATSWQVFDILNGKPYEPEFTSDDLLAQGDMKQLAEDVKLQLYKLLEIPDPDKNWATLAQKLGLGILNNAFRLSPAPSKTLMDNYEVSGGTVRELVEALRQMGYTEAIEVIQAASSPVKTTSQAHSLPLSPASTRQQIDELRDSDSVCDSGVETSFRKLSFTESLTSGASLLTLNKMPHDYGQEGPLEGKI
Sequence of Cellular tumor antigen p53 (Homo sapiens) (P04637 whole entry, looked up): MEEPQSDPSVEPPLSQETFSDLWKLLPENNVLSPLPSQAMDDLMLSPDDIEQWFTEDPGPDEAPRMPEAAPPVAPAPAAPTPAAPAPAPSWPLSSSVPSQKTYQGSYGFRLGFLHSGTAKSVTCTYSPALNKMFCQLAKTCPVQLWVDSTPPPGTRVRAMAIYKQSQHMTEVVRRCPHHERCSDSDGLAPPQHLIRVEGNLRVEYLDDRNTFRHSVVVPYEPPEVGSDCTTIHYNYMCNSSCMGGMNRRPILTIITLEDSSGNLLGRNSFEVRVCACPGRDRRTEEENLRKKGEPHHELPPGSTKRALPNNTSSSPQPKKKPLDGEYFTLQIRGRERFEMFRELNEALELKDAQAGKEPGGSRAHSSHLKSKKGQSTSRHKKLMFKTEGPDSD
Sequence of Nuclear factor erythroid 2-related factor 2 (Homo sapiens) (Q16236 whole entry, looked up): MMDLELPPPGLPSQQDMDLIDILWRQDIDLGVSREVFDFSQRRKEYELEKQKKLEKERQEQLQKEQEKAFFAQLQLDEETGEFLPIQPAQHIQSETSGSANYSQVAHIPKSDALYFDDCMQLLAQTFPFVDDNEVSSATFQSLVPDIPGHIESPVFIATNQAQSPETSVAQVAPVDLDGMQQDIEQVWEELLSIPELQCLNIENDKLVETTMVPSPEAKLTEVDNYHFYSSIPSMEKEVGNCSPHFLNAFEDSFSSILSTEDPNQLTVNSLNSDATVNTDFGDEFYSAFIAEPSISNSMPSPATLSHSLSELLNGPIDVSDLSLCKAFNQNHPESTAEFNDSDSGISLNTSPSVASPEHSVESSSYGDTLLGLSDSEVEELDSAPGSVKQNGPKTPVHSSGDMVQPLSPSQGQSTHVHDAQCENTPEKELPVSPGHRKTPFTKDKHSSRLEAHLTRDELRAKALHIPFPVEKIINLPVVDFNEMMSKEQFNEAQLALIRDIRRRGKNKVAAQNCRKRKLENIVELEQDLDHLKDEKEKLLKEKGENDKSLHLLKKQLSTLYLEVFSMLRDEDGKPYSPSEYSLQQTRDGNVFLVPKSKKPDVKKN

How did the outcome (MYC, MYC (gene 4609)) turn out when `CCCCCCC(C)OC(=O)COc1nc(F)c(Cl)c(N)c1Cl` (stereo not drawn) was run?
The outcome was “inactive”.

And the outcome [1]?
The outcome was “inactive”.

What about the outcome [2] of the same compound?
The outcome was “inactive”.

And the outcome [3]?
The outcome was “inactive”.

And the outcome [4]?
Its outcome is “inactive”.

What about the outcome [5] of the same compound?
Its outcome is “inactive”.

What about the outcome [6] of the same compound?
The outcome was “inactive”.

And the outcome [7]?
Its outcome is “inactive”.

What about the outcome [8] of the same compound?
The outcome was “inactive”.

What about the outcome [9] of the same compound?
Its outcome is “inactive”.

What about the outcome [10] of the same compound?
The outcome was “inactive”.

What about the outcome [11] of the same compound?
Its outcome is “inactive”.

What about the outcome [12] of the same compound?
The outcome was “inactive”.

And the outcome [13]?
The outcome was “inactive”.

What about the outcome (TIMP1, TIMP1 (gene 7076)) of the same compound?
The outcome was “inactive”.

And the outcome [14]?
Its outcome is “inactive”.

And the outcome [15]?
Its outcome is “inactive”.

And the outcome [16]?
The outcome was “inactive”.

Which results are given for `CC(C)(c1ccc(O)cc1)c1ccc(O)cc1`?
AC50 (MYC, MYC (gene 4609)): 9.92 µM (active); outcome (MYC, MYC (gene 4609)): inactive; outcome [1]: inactive; outcome [2]: inactive; outcome [3]: inactive; outcome [4]: inactive; outcome [5]: inactive; outcome [6]: inactive; outcome [7]: inactive; outcome [8]: inactive; outcome [9]: inactive; AC50 [10]: 9.92 µM (active); outcome [10]: inactive; AC50 [11]: 291 µM (active); outcome [11]: inactive; outcome [12]: inactive; outcome [13]: inactive; outcome (TIMP1, TIMP1 (gene 7076)): inactive; outcome [14]: inactive; outcome [15]: inactive; outcome [16]: inactive

Which results are given for `CCNc1nc(N)nc(Cl)n1`?
outcome (MYC, MYC (gene 4609)): inactive; outcome [1]: inactive; outcome [2]: inactive; outcome [3]: inactive; outcome [4]: inactive; outcome [5]: inactive; outcome [6]: inactive; outcome [7]: inactive; outcome [8]: inactive; outcome [17]: inactive; outcome [9]: inactive; outcome [10]: inactive; outcome [11]: inactive; outcome [12]: inactive; outcome [13]: inactive; outcome (TIMP1, TIMP1 (gene 7076)): inactive; outcome [14]: inactive; outcome [15]: inactive; outcome [16]: inactive
